26 sequences from the supplement of paper PMC11417369 can be followed below.

Over roughly 25,000 sequences, “ln(normalized median fluorescence intensity)” has its median near 9.3; the highest 2% begin near 10. The entries come from a sample that favours the highest values as a whole.

The assay has as its system PF3D7_0420300 AP2 domain 1 (GST-tagged). Description: gcPBM binding intensity (ln(normalized median fluorescence intensity)); higher = stronger DNA binding. In outline:
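Plasmodium falciparum DNA-binding domains carrying a GST tag were expressed in E. coli and applied for 1 h, at about 25 μg on average, to an Agilent 4 × 180k array. The array held primer-extended double-stranded 36-bp intergenic genomic probes together with negative controls, and binding took place in 1× PBS with 1% milk, 0.2 mg/ml BSA, 0.5% salmon testes DNA and 0.03% Triton X-100. An Alexa488 anti-GST antibody detected bound protein, and the array was scanned at 488 nm. Binding intensity is taken as the highest Masliner-normalised natural-log median intensity across replicate spots of either probe orientation.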
“TATAAAATTTTTAAAAGTACATATTTTACATAATAC [XGTACX_site2193]”: the “gcPBM binding intensity (ln)” value stood at 9.1. The value for “TAGATACAGAAACACACACACACATACATATATACA [CACACA_site3437]” was 10.2; that for “CAATCATTTTATTGTTGTACAGTAATTATGAATTCA [XGTACX_site7508]” was 9.03; that for “TTTATGGATGTGTATGCATGCCTAAATAAATATATG [TGCATGCA_site916]” was 9.1. The value for “TTTTTATAACAGCTTAGTACATATAAGAATTCTTGC [XGTACX_site5890]” was 8.9; that for “ATAATATAACACAAATGTACAAAAAATAAATAAATA [XGTACX_site385]” was 9.51; that for “CAATATAAAAAACACACGCACACAAAAAAAAAAAAA [CACACA_site3521]” was 9.79. The value for “TTATTTAGTATATTATGTACATACAATGCCTGGGAA [XGTACX_site4578]” was 9.21; that for “AGGAGACTTAAAAAAAGTACAAAAAAAAAAAAAAGC [XGTACX_site1576]” was 9.65; that for “AAGTAAAAAAATAGCACACACACAAAAACACCCACA [CACACA_site1291]” was 10. Consider “AAAATTCATATATACACACACGCACATATATATATA [CACACA_site90]”, for which the “gcPBM binding intensity (ln)” value stood at 9.85.

Take “GAGATAAAATAAAACACACACATATATATATAGAAT [CACACA_site2197]”: the “gcPBM binding intensity (ln)” value was determined as 10.1. Then “CACAAAAAGAAACACACACACATATATATTTATTAT [CACACA_site3646]”, with 10.1; and “TGGATATATGTAAAAATTGCAAGAAAGATAAAAGGA [CACACA_negctrl_site64]”, with 9.6; and “AATAGTAAAAGATATACACACACCAAAAAATATAAT [CACACA_site5293]”, with 9.99. The value for “TTGGCATACGGACACACACACACACCCAGACATATA [CACACA_site4492]” was 10.2.

Turning to “TACACCCACCCACATACACACACATACACATATATA [CACACA_site8503]”, the “gcPBM binding intensity (ln)” value was 10.2. The value for “TATAACATAGGACACACACACATACATACACAAAAA [CACACA_site5062]” was 10.2.

As to “ATATATATATATATATATATATATATATATTATATA [XGTACX_negctrl_site48]”, the “gcPBM binding intensity (ln)” value was determined as 8.89. The value for “ATTATAAATAAAATATGTACATATGTATAAATACAT [XGTACX_site4002]” was 9.21; that for “CCCATGTAATATTAAACACACACTCATATAACACAA [CACACA_site7906]” was 9.71; that for “TGGGAGCACAGACACACACACACACCGATATATATA [CACACA_site8001]” was 10.2. For the sequence “AATTAAAATAATAATACACACATCATAGAAAAAGAC [CACACA_site292]”, the “gcPBM binding intensity (ln)” value is 10.4. The value for “AAAAAAATGAAACACACACACACATATATATATATA [CACACA_site1043]” was 9.93; that for “AAAAAAAAAAGACACACACACACACGCATATACATA [CACACA_site7289]” was 10.2. The value for “CAAAAACATACCTACACACACAATATGTATAAATAA [CACACA_site7617]” was 10.
